Assay [1] can be described thus: A CellTox Green Cytotoxicity Assay to monitor cytotoxicity in HepG2 cells - 8 hour (AID 1224890). Note: nearly all actives have a fitted effect of over 45% in size. Summed up: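 Fluorescent DNA-binding dye, 600 HepG2 cells/well, 5 h preincubation then compound in DMSO; same plates read at 0–40 h, 37 C.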
Assay [2] can be described thus: qHTS assay to identify small molecule antagonists of the estrogen receptor alpha (ER-alpha) signaling pathway using the BG1 cell line in the presence of 0.1 nM 17-beta-estradiol - cell viability counter screen (AID 1259241). Note: nearly all actives have a fitted effect of over 40% in size. Summed up: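 The cell line endogenously expresses full-length ER-alpha and carries four EREs driving luciferase. Cells are cultured 5 days hormone-free, treated 22 hr with compounds and 0.1 nM estradiol, then viability is read by fluorescence.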

Assay [3] can be described thus: qHTS assay to identify small molecule antagonists of the androgen receptor (AR) signaling pathway using the MDA cell line in the presence of 0.5 nM R1881 - cell viability counter screen (AID 1259242). Note: nearly all actives have a fitted effect of over 45% in size. Note: potency is the fitted concentration of half-maximal effect. Summed up:
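Human breast carcinoma MDA-kb2 cells, cultured without CO2, receive compounds alongside 0.5 nM (final) R1881 agonist. After 16 hr at 37C, viability is taken as live-cell protease signal.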
(Quantitative high-throughput screening tests each substance at several concentrations.)

Assay [4] in a line: qHTS assay to identify small molecule HDAC inhibitors (AID 1259364). Note: potency is the fitted concentration of half-maximal effect.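 Note: wild-type HCT-116 cells with endogenous class I/II HDAC activity; nearly all actives have a fitted effect of over 45% in size.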 A digest of the protocol: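 After a 2 hr compound incubation (37C, 5% CO2), HCT-116 cells seeded at 1,500/well the day before received HDAC-Glo reagent; signal read as luminescence after 30 min at room temperature.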
A short description of assay [5]: qHTS assay to identify small molecule HDAC inhibitors - cell viability counter screen (AID 1259365). Note: series mostly up to about 92 µM; nearly all actives have a fitted effect of over 50% in size. Summed up:
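Viability readout: CellTiter-Glo luminescence. Wild-type HCT-116 cells, 2hr compound treatment following overnight attachment at 37 C.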

The nature of assay [6]: qHTS assay to identify small molecule agonists of the sonic hedgehog signaling (Shh) pathway - cell viability counter screen (AID 1259366). Note: nearly all actives have a fitted effect of over 50% in size. Summed up: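 Viability measured fluorometrically (CellTiter-Fluor, 1hr, 37C) in 3T3 Gli1-Luc reporter cells after 23hr compound exposure within a 24hr incubation at 37C/5% CO2.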
Assay [7] can be described thus: qHTS assay to identify small molecule antagonists of the sonic hedgehog signaling (Shh) pathway - cell viability counter screen (AID 1259367). Note: nearly all actives have a fitted effect of over 55% in size. A digest of the protocol: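 Fluorescence read-out (CellTiter-Fluor, 1 hr at 37C) taken after 23 hr compound treatment of 3T3 Gli1-Luc cells stimulated with conditioned medium. Cells were seeded at 2,000 per well and pre-incubated 4 hr.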

Assay [8] is described as follows: qHTS assay to identify small molecule phospholipidosis (PLD) inducers (AID 1259344; active = well fitted curve in the direction sought with a large enough effect; an effect the other way counts as inactive or inconclusive). Summed up: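 Read-out is LipidTOX Red fluorescence (ex 595/em 615) imaged in HepG2 cells after 24 h compound exposure at 37 C, with Hoechst nuclear counterstain (ex 352/em 461) allowing per-cell normalisation.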
The target of assay [9] is Estrogen receptor (Homo sapiens) (UniProt P03372). In words: qHTS assay to identify small molecule antagonists of the estrogen receptor alpha (ER-alpha) signaling pathway using the BG1 cell line in the presence of 0.1 nM 17-beta-estradiol (AID 1259244). Note: nearly all actives have a fitted effect of over 50% in size. Summed up: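 Seeding of stripped-serum-adapted VM7Luc4E2 cells, 24 h attachment, compound transfer, then 0.1 nM final 17beta-estradiol; after 22 h incubation, ONE-Glo reagent and luminescence reading.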
Estrogen receptor (Homo sapiens), sequence (P03372 whole entry, looked up): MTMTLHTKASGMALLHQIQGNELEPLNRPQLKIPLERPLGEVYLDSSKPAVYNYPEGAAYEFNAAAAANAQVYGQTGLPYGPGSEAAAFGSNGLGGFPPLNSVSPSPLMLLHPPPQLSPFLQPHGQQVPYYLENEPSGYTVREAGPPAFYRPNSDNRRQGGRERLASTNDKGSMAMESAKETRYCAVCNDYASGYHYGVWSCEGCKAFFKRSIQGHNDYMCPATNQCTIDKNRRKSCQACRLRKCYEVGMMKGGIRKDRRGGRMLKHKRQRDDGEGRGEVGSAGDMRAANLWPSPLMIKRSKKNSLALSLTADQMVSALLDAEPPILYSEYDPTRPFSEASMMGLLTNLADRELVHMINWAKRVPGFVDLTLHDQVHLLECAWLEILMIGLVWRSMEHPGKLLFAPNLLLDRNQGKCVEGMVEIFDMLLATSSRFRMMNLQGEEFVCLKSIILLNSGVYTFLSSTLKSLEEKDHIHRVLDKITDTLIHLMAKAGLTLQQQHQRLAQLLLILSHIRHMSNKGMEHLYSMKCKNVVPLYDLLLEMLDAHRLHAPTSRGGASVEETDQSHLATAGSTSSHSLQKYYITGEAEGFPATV

Results filed as inconclusive are left out. Activity calls are given as the source filed them. Unless noted, calls come from the whole dose curve; as a rule, active = well fitted curve in the direction sought with a large enough effect in the repeat runs; inconclusive = weak or mixed curves; inactive = no such curve, though single readings can be large; an effect the other way counts as inactive or inconclusive.

With `CC1=C(/C=C/C(C)=C\C=C\C(C)=C\C(=O)O)C(C)(C)CCC1`, the Potency result in [1], in [2], in assay [3], in assay [4] and in [5] was “inactive” throughout.

As to `CO[C@H]1O[C@H](CO)[C@@H](O)[C@H](O)[C@H]1O`, the Potency result in assay [1], in [2], in assay [3], in [4], in assay [5] and in [6] was “inactive” in each case. Moreover, the Potency entry in [7] is “inactive”.

Turning to `CCCCCCOC(=O)C(C)C`, the Potency result in assay [1], in [2], in assay [3], in assay [4], in [5] and in assay [6] was “inactive” throughout. Also, the Potency result in [7] is “inactive”.

For the molecule `CC1=CC(=O)CC(C)(C)C1(O)/C=C/C(C)=C\C(=O)O` (configuration not stated), the Potency result in assay [1], in assay [2], in [3], in assay [4], in [5] and in assay [6] was “inactive” each time. For the same molecule, the Potency entry in assay [7] is “inactive”.

In the case of `CCCC1C(CC)=CC(CC)=CN1c1ccccc1` (configuration not stated), the Potency entry in assay [1], in assay [2], in assay [4], in [5], in [6] and in assay [7] was “inactive” each time. Besides, the Potency in assay [3] was 48.6 µM (active).

`CC(=N\O)/C(C)=N/O`: the Potency entry in assay [1], in assay [2], in assay [3], in assay [4], in assay [5] and in assay [6] was “inactive” each time. The Potency entry in assay [7] was “inactive”.

For `O=S(=O)(c1ccccc1)c1ccc(Cl)cc1`, the Potency result in [1], in assay [2], in assay [3], in assay [4], in assay [5] and in [6] was “inactive” in each case. Also, the Potency entry in assay [7] is “inactive”.

Turning to `Cc1cc(OI)c(C(C)C)cc1-c1cc(C(C)C)c(OI)cc1C`, the Potency result in [1], in [2], in [3], in [4], in assay [5] and in assay [6] was “inactive” throughout. Also, the Potency result in assay [7] was “inactive”.

For the molecule `NC(=O)Nc1ccc(Cl)c(Cl)c1`, the Potency result in assay [1], in assay [2], in assay [3], in assay [4], in assay [5] and in [6] was “inactive” each time. Besides, the Potency result in assay [7] is “inactive”.

For `CC(=O)Oc1ccc2c(c1)CC[C@@H]1[C@@H]2CC[C@]2(C)[C@@H](O)CC[C@@H]12`, the Potency entry in assay [1], in [2], in assay [3], in [4], in assay [5] and in assay [6] was “inactive” each time. In addition, the Potency result in assay [7] was “inactive”.

`CC1CC(O)CC(C)(C)C1` (configuration not stated): the Potency entry in assay [1], in assay [2], in assay [3], in assay [4], in assay [5] and in assay [6] was “inactive” throughout. For the same molecule, the Potency entry in [7] is “inactive”. Moreover, in assay [8], the molecule was called inactive.

On to `O=C(Nc1ccc([N+](=O)[O-])cc1)Nc1ccc([N+](=O)[O-])cc1`, for which the Potency result in assay [1], in [2], in assay [3], in assay [4], in assay [5] and in assay [7] was “inactive” each time. The molecule was classed as inactive in [8].

Turning to `O=C1OCCN1/N=C/c1ccc([N+](=O)[O-])o1`, the Potency entry in assay [1], in assay [2], in assay [3], in [9], in [5] and in assay [7] was “inactive” in each case.

In the case of `C=C(C)C(=O)OCCOC(=O)CC(C)=O`, the Potency result in [1], in assay [2], in assay [3], in assay [4], in [5] and in assay [6] was “inactive” in each case. In addition, in assay [7], the Potency result is “inactive”.

Consider `Cc1ccc(/C=N/n2c(-c3ccccc3)csc2=S)cc1`, for which the Potency entry in [1], in [2], in assay [3], in assay [4], in assay [5] and in assay [6] was “inactive” throughout. For the same molecule, the Potency result in assay [7] is “inactive”. Besides, the molecule was called inactive in assay [8].

As for `CCC(=O)Oc1ccc(/C(CC)=C(\CC)c2ccc(OC(=O)CC)cc2)cc1`, the Potency entry in [1], in [2], in [3], in [4], in assay [5] and in [6] was “inactive” throughout.

As to `CC[C@H](NC(=O)c1cc(F)ccc1NS(=O)(=O)c1cccc2cccnc12)c1ccccc1`, the Potency result in [1], in assay [2], in assay [3], in assay [4], in [5] and in assay [6] was “inactive” throughout. For the same molecule, the Potency entry in assay [7] is “inactive”.

On to `CC[C@@H]([C@H](C)O)n1ncn(-c2ccc(N3CCN(c4ccc(OC[C@@H]5CO[C@@](Cn6cncn6)(c6ccc(F)cc6F)C5)cc4)CC3)cc2)c1=O`, for which the Potency entry in [1], in assay [2], in assay [4], in assay [5], in assay [6] and in assay [7] was “inactive” throughout. In addition, the Potency in [3] is 26.6 µM (active). The result in assay [8] was inactive.

For `C/C=C(\C)C(=O)OCCC(C)CCC=C(C)C` (configuration not stated), the Potency entry in assay [1], in [2], in assay [3], in assay [4], in assay [5] and in [6] was “inactive” each time. Further, the Potency entry in assay [7] is “inactive”.

`Cc1ccccc1N1C(=O)c2cc(S(N)(=O)=O)c(Cl)cc2NC1C` (configuration not stated): the Potency result in assay [1], in assay [2], in assay [3], in assay [4], in assay [5] and in [7] was “inactive” in each case. Besides, the molecule was classed as inactive in assay [8].

In the case of `CCOC(=O)c1ccccc1OC`, the Potency result in [1], in assay [2], in [3], in assay [4], in assay [5] and in [6] was “inactive” each time. Moreover, the Potency entry in assay [7] was “inactive”.

With `CN(C(=O)C(Cl)Cl)c1ccc(OC(=O)c2ccco2)cc1`, the Potency result in assay [1], in assay [2], in assay [3], in [4], in [5] and in [6] was “inactive” throughout. For the same molecule, the Potency entry in [7] was “inactive”.

Turning to `O=c1[nH]c2ccc(S(=O)CCN3CCC(Cc4ccc(F)cc4)CC3)cc2o1` (configuration not stated), the Potency entry in assay [1], in [2], in assay [3], in [4], in assay [5] and in assay [6] was “inactive” in each case. Besides, the Potency result in [7] was “inactive”.

`O=C(OCCOCCO)c1ccccc1Nc1cccc(C(F)(F)F)c1`: the Potency result in [1], in assay [2], in assay [3], in [4], in assay [5] and in assay [6] was “inactive” each time. The Potency entry in assay [7] is “inactive”. In addition, the result in [8] was inactive.

Take `COC(=O)Nc1nc2ccc(C(=O)c3cccs3)cc2[nH]1`: the Potency entry in assay [1], in assay [2], in assay [3], in assay [5] and in assay [6] was “inactive” in each case. For the same molecule, the molecule was called inactive in [8]. Besides, the Potency in assay [4] is 11.9 µM (active).

As for `Nc1nccs1`, the Potency result in [1], in assay [2], in assay [3], in assay [4], in assay [5] and in assay [6] was “inactive” in each case. The Potency entry in assay [7] was “inactive”.

The record behind these values is PubChem BioAssay (Tox21).
